Unmarked numbers belong to inactive results. Results filed as inconclusive are left out. Activity calls are given as the source filed them. Unless noted, calls come from the whole dose curve; as a rule, active = well fitted curve in the direction sought with a large enough effect; inconclusive = small, poorly fitted or top-dose-only effect, or another doubt; inactive = no such curve, though single readings can be large; an effect the other way counts as inactive or inconclusive.
Legend:
[1] = molecular target: Lysosomal acid glucosylceramidase (Homo sapiens) (UniProt P04062); experiment: Glucocerebrosidase-p2 (AID 348; in the data active = potency below about 10 µM; note: potency is the fitted concentration of half-maximal effect); details: purified GBA, blue fluorogenic substrate, 40 min
Procedure, shortened: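 Compounds titrated from 0.6 nM upwards against 0.2 nM enzyme in pH 5.9 citric acid/KH2PO4, taurocholate, tween-20; blue fluorogenic substrate 80 uM, 40 min room temperature, stopped and read Ex 365/Em 440 for AC50.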

[2] = AP1 Signaling Pathway (AID 357; active = well fitted curve in either direction with a large enough effect, not every such curve was filed as active;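 note: ME-180 reporter cells stimulated with EGF at its EC50 level; % is set by controls: 0 for no effect and ±100 for the full control effect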); details: ME-180 AP-1-bla reporter, EGF-induced, beta-lactamase ratio, 5 h; at 7.69 µM (top of the series) unless noted
Procedure, shortened: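 AP-1-bla ME-180 cells, Opti-MEM + 0.5% dialyzed FBS, plated overnight 37 °C. Cpd titration + EC50 EGF, 5 h 37 °C. CCF4 2.5 h RT; ex 405, em 460/530 ratio → %activity, AC50.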

[3] = molecular target: Cytochrome P450 1A2 (Homo sapiens) (UniProt P05177); experiment: p450-cyp1a2 (AID 410; calls by dose curve; note: potency is the fitted concentration of half-maximal effect); details: recombinant CYP1A2, luciferin-ME demethylation, luminescence; series mostly up to 57 µM
Procedure, shortened: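 Luminescent readout of luciferin formed from Luciferin-ME by human CYP1A2; data normalized against complete inhibition by 57 uM furafylline. Enzyme 20nM, substrate 100uM at Km, 100mM KPO4 buffer, 60 min reaction at room temperature.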

[4] = NFAT Signaling Pathway (AID 444; active = well fitted curve in either direction with a large enough effect, not every such curve was filed as active;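 note: carbachol stimulus at about its EC50 of 1 µM final; % is set by controls: 0 for no effect and ±100 for the full control effect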); details: Jurkat NFAT-bla M1, carbachol, beta-lactamase ratio, 5 h; at 7.69 µM (top of the series) unless noted
Procedure, shortened: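 Jurkat cells with NFAT-driven β-lactamase reporter and co-expressed M1 receptor, stimulated with carbachol (final 1 uM, ~EC50), compound titration, 5 h at 37 °C. CCF4 loaded 1 h at RT; 460/530 nm ratio gave %activity and AC50.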

[5] = Stat Signaling Pathway (AID 446; active = well fitted curve in either direction with a large enough effect, not every such curve was filed as active;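 note: ME-180 cervical cancer cells given 40 pM IL-6 alongside compound; SIE-controlled beta-lactamase reporter measured as 460/530 nm FRET emission ratio; % is set by controls: 0 for no effect and ±100 for the full control effect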); details: ME-180 SIE beta-lactamase reporter, IL-6 stimulated, 5 h; at 7.69 µM (top of the series) unless noted
Procedure, shortened: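 ME-180 SIE-bla cells; overnight plating; cpd + IL-6 40 pM, 5 h, 37 C; LiveBLAzer 2.5 h RT; 460/530 nm emission ratio. Normalized to 300 pM IL-6 and 125 nM JAK inhibitor controls.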

[6] = molecular target: Glucocorticoid receptor (Homo sapiens) (UniProt P04150); experiment: GR-GFP Redistribution (AID 450;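 active = compounds whose dose series gives a full or clear partial fitted curve of increased nuclear translocation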; note: potency is the fitted concentration of half-maximal effect); details: U2OS GR-GFP nuclear translocation, laser cytometry, 2 h
[7] = molecular target: Glucocorticoid receptor (Homo sapiens) (UniProt P04150); experiment: GR-EFC Redistribution (AID 451; calls by dose curve; note: potency is the fitted concentration of half-maximal effect); details: CHO-K1 GR-EFC translocation, beta-gal luminescence, 2 h
Procedure, shortened: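 CHO-K1 cells expressing nuclear EA and GR-ED fragments of b-gal; compounds titrated up to 46 uM final, 2 h at 37 C. GR nuclear translocation read as complemented b-gal luminescence after 1 h RT detection.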

[8] = molecular target: Mitogen-activated protein kinase 10 (Mus musculus) (UniProt Q61831); experiment: JNK3 AlphaScreen Assay (AID 530; active = well fitted curve in either direction with a large enough effect, not every such curve was filed as active;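 note: kinase came from lysate of stimulated human HepG2 cells; signal reports phosphorylation of biotinylated GST-cJun 1-79 at Ser73 with 10 µM ATP; % is set by controls: 0 for no effect and ±100 for the full control effect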); details: JNK3 lysate, c-Jun phosphorylation; series mostly up to 57.1 µM
Procedure, shortened: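 Pre-activated (IL-1β/TNFα) JNK3 in HepG2 lysates phosphorylates biotin-GST-cJun(1-79), 10 uM ATP; anti-phospho-cJun(Ser73) AlphaScreen read at room temperature, pH 7.6 Tris buffer. Compounds pre-incubated 15 min as titrations.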

[9] = molecular target: 3',5'-cyclic-AMP phosphodiesterase 4B (Homo sapiens) (UniProt Q07343); experiment: qHTS Assay for Inhibitors of PDE-IV (AID 607; active = well fitted activation curve with a large enough effect in the main read-out, with a control signal flat, not every such curve was filed as active; note: potency is the fitted concentration of half-maximal effect); details: HEK293 ACTOne CNG channel cells, membrane potential fluorescence; series mostly up to 22.9 µM
Procedure, shortened: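 ACTOne HEK293 cells carry a modified cAMP-gated CNG channel and express endogenous PDE4; plated 1000 cells/well, compounds up to 22.9 uM final. Membrane-potential dye fluorescence (ex 535/em 590) was read; parental cells received 10 uM forskolin + 100 uM RO 20-1724.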

[10] = molecular target: Cytochrome P450 2C9 (Homo sapiens) (UniProt P11712); experiment: qHTS Assay for Inhibitors and Substrates of Cytochrome P450 2C9 (AID 883); details: recombinant CYP2C9, luciferin-H luminescence, 60 min; series mostly up to 57.1 µM; note: % is set by controls: 0 for no effect and ±100 for the full control effect; nearly all actives have a fitted effect of over 60% in size
Procedure, shortened: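 10nM CYP2C9 + 100uM Luciferin-H (=KM), 25mM KPO4; cpd 10 min 37C; NADPH regen, 60 min 37C; stop/detect with P450 Glo-Buffer 20 min; luminescence. Norm. to 57uM sulphaphenazole as full inhibition.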

[11] = molecular target: Cytochrome P450 3A4 (Homo sapiens) (UniProt P08684); experiment: qHTS Assay for Inhibitors and Substrates of Cytochrome P450 3A4 (AID 884); details: recombinant CYP3A4, Luciferin-PPXE luminescence; series mostly up to 57.1 µM; note: potency is the fitted concentration of half-maximal effect; nearly all actives have a fitted effect of over 50% in size
Procedure, shortened: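 20 nM human CYP3A4 with 25 uM Luciferin-PPXE (at KM) in 200 mM KPO4, preincubated 10 min with compound; NADPH regeneration started a 60 min RT reaction. Luciferin detected by luminescence, normalized to 57 uM ketoconazole as full inhibition.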

[12] = molecular target: Cytochrome P450 3A4 (Homo sapiens) (UniProt P08684); experiment: qHTS Assay for Activators of Cytochrome P450 3A4 (AID 885); details: recombinant CYP3A4, Luciferin-PPXE luminescence, 60 min; series mostly up to 57.1 µM; note: nearly all actives have a fitted effect of over 65% in size
Procedure, shortened: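 20nM CYP3A4 + 25uM Luciferin-PPXE (=KM), 200mM KPO4; cpd 10 min RT; NADPH regen, 60 min RT; stop w/ detection buffer, 20 min; luminescence. Normalized to 57 uM ketoconazole.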

[13] = molecular target: Dual specificity protein kinase CLK4 (Homo sapiens) (UniProt Q9HAZ1); experiment: qHTS Assay for Inhibitors of CDC-like Kinase 4 (ADP-FP Assay) (AID 1795); details: Transcreener ADP fluorescence polarization; series mostly up to 50 µM;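 note: recombinant human CLK4 phosphorylating RS repeat peptide at 1 µM ATP; % is set by controls: 0 for no effect and ±100 for the full control effect; nearly all actives have a fitted effect of over 60% in size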
Procedure, shortened: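 Clk4 6.25 nM; RS peptide 100 uM; ATP 1 uM; 25 mM Tris pH 7.5, 10 mM MgCl2; 1 h reaction. ADP detected via antibody/orange tracer FP displacement; TG003 positive control.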

[14] = molecular target: Ubiquitin carboxyl-terminal hydrolase 1 (Homo sapiens) (UniProt O94782); experiment: Inhibitors of USP1/UAF1: Pilot qHTS (AID 504865); details: purified USP1/UAF1, Ub-rhodamine cleavage fluorescence; series mostly up to 54.9 µM;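 note: rhodamine fluorescence freed from ubiquitin-rhodamine substrate followed over time; top concentration of the series differs between compounds; % is set by controls: 0 for no effect and ±100 for the full control effect; nearly all actives have a fitted effect of over 35% in size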
Procedure, shortened: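 In 50mM HEPES pH 7.8 containing 0.5mM EDTA, 1mM TCEP, 0.1 mg/ml BSA and 0.01% Tween-20, 1nM USP1/UAF1 is exposed to compound for 15 min, then Ub-Rho (150nM final) is added and fluorescence is read over time.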

[15] = Primary qHTS for small molecule stabilizers of the endoplasmic reticulum resident proteome: Secreted ER Calcium Modulated Protein (SERCaMP) assay (AID 1508630); details: SH-SY5Y GLuc-SERCaMP (Gaussia luciferase released on ER calcium loss) secretion, thapsigargin, luminescence; series mostly up to 38.4 µM; note: % is set by controls: 0 for no effect and ±100 for the full control effect
Procedure, shortened: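 GLuc-SERCaMP-expressing SH-SY5Y cells, pretreated 16 h with compound, are challenged with thapsigargin to empty ER calcium stores; after 4 h, coelenterazine is added directly to the medium and luminescence is imaged.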

[16] = molecular target: Dual specificity protein kinase CLK4 (Homo sapiens) (UniProt Q9HAZ1); experiment: qHTS Assay for Inhibitors of CDC-like Kinase 4 (ADP-Glo Assay) (AID 1771); details: recombinant CLK4, ADP-Glo luminescence; series mostly up to 80 µM; note: nearly all actives have a fitted effect of over 70% in size; note: potency is the fitted concentration of half-maximal effect
Procedure, shortened: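 Luminescence from ADP-Glo reports ADP produced by 25 nM Clk4 acting on 100 uM RS repeat peptide with 1 uM ATP over 1 hr at room temperature; residual ATP is depleted before ADP is converted to ATP for detection.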

Lysosomal acid glucosylceramidase (Homo sapiens), sequence (P04062 whole entry, looked up): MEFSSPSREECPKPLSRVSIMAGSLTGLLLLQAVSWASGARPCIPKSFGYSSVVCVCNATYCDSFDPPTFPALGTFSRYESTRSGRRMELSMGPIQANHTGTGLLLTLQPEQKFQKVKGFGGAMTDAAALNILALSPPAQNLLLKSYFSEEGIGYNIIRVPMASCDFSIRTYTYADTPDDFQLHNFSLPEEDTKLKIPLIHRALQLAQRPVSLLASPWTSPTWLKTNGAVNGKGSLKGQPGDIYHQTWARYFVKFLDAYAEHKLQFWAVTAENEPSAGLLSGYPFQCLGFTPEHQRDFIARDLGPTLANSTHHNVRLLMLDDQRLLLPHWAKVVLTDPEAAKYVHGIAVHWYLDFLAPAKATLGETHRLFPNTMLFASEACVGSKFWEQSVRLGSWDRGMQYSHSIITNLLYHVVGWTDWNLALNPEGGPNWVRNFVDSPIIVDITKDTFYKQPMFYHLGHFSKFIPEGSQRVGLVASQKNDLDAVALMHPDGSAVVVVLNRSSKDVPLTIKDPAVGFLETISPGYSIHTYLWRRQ
Dual specificity protein kinase CLK4 (Homo sapiens), sequence (Q9HAZ1 whole entry, looked up): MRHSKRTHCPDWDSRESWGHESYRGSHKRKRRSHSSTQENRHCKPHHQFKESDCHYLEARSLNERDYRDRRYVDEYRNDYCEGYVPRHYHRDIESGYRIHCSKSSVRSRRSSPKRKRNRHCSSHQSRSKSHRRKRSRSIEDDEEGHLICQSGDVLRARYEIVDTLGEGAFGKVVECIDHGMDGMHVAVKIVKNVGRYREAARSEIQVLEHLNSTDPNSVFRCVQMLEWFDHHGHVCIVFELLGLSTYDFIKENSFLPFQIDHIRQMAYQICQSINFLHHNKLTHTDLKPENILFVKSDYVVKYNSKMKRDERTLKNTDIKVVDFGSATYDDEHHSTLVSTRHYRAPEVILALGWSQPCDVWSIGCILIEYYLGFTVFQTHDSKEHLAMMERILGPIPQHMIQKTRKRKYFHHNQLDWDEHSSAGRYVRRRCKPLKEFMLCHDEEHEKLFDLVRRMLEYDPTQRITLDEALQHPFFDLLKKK
3',5'-cyclic-AMP phosphodiesterase 4B (Homo sapiens), sequence (Q07343 whole entry, looked up): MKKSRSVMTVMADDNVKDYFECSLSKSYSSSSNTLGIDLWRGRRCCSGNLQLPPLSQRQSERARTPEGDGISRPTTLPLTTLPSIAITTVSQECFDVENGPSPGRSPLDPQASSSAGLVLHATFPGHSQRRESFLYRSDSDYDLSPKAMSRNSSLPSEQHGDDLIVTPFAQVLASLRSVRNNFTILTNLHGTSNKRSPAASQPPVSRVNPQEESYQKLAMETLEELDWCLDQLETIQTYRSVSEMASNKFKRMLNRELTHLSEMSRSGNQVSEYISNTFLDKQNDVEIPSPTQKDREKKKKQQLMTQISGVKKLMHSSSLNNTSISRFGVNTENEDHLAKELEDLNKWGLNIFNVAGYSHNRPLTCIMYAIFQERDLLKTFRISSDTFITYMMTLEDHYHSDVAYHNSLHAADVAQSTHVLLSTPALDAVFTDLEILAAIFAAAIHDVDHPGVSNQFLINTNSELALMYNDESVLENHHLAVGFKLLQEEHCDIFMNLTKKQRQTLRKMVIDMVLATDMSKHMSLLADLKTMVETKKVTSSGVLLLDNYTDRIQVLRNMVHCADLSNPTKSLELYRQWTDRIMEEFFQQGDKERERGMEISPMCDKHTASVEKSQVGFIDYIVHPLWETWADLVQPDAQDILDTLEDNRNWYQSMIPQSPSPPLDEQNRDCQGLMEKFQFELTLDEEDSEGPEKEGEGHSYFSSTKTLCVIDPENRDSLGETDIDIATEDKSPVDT
Glucocorticoid receptor (Homo sapiens), sequence (P04150 whole entry, looked up, the tested form may be a part): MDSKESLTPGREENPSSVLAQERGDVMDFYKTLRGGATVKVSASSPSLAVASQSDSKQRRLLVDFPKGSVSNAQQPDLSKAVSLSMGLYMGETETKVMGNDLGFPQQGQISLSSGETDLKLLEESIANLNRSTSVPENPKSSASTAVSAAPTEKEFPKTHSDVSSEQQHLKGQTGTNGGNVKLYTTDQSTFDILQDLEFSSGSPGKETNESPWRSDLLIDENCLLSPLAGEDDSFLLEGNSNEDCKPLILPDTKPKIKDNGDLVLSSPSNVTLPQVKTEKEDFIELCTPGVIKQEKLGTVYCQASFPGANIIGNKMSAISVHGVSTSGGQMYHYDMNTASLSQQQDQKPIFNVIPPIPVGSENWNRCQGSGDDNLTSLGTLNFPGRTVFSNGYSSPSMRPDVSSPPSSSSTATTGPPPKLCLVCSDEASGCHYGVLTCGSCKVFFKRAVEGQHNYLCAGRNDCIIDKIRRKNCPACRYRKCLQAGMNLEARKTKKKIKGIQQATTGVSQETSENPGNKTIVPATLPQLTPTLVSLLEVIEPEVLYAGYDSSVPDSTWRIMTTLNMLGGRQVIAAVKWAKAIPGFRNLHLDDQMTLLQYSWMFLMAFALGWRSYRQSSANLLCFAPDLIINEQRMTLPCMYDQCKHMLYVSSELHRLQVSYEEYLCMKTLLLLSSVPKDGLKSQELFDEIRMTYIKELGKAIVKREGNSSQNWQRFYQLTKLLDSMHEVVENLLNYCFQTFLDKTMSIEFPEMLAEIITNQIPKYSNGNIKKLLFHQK
Cytochrome P450 3A4 (Homo sapiens), sequence (P08684 whole entry, looked up): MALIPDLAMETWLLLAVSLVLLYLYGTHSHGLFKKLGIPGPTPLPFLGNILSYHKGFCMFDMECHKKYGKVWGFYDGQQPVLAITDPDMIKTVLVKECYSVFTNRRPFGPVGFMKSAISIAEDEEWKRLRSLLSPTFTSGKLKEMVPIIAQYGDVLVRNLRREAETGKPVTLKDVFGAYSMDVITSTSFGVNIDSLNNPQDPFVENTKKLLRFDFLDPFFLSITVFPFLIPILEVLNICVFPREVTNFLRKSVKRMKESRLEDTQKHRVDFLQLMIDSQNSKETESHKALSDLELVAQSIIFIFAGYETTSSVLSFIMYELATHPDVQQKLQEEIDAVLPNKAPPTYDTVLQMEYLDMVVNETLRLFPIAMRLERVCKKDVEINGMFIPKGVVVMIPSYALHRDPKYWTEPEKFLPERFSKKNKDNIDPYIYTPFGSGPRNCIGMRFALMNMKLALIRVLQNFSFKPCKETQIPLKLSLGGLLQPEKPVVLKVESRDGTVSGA
Cytochrome P450 1A2 (Homo sapiens), sequence (P05177 whole entry, looked up): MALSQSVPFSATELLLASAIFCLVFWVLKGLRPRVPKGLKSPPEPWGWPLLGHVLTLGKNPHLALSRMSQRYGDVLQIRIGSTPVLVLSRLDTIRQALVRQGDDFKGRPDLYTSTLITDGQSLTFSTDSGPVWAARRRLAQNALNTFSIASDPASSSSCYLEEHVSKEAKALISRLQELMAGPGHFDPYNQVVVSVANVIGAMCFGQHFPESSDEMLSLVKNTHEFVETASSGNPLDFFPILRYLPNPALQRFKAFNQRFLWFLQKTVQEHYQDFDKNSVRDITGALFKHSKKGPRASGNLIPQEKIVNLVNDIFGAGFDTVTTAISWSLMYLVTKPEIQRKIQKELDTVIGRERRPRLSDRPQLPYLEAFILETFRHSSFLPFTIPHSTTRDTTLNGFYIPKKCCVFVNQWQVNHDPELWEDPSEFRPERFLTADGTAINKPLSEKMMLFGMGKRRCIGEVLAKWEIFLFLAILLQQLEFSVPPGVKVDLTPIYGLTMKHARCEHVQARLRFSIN
Ubiquitin carboxyl-terminal hydrolase 1 (Homo sapiens), sequence (O94782 whole entry, looked up): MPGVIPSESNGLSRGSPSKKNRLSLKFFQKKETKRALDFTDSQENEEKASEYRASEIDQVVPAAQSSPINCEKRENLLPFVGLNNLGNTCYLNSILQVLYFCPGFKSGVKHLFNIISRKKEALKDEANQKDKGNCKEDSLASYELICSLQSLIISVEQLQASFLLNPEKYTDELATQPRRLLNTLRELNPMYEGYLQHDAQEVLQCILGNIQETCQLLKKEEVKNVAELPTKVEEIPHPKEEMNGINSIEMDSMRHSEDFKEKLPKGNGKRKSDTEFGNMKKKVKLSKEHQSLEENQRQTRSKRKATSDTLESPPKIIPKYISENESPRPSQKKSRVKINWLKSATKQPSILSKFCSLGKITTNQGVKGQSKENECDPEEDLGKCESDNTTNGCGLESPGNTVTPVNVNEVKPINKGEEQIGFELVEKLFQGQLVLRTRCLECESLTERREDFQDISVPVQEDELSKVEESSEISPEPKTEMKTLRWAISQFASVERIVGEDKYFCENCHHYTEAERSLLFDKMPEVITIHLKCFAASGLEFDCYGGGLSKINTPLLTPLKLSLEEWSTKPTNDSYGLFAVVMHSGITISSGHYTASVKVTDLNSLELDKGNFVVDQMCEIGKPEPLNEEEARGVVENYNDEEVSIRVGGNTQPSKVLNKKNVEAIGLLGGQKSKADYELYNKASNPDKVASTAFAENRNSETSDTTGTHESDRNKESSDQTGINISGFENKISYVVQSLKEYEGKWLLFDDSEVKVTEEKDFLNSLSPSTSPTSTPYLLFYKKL
Cytochrome P450 2C9 (Homo sapiens), sequence (P11712 whole entry, looked up): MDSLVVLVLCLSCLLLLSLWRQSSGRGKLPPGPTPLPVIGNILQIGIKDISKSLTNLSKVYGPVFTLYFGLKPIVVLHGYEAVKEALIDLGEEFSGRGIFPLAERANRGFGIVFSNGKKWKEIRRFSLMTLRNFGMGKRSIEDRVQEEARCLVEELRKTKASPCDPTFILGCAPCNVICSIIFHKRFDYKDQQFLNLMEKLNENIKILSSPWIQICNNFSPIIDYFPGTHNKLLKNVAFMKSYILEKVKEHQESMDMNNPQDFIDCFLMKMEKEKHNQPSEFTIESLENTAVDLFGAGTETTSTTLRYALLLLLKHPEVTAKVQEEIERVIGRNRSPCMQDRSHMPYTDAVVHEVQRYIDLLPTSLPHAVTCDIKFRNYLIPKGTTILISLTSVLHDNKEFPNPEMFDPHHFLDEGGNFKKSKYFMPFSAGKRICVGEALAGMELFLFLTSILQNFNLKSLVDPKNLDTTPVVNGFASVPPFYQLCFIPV

SMILES	Potency [1] [µM]	activity change, negative = inhibition [2] [%]	Potency [3]	activity change, negative = inhibition [4] [%]	activity, negative = inhibition [5] [%]	Potency [6] [µM]	Potency [7] [µM]	Potency [8]	Potency [9]	activity change, negative = inhibition [10]	Potency [11]	Potency [12]	Potency [13]	Potency [14]	outcome [15]	Potency [16]
COc1ccc(CNc2ccnc(-c3cccc(NS(C)(=O)=O)c3)n2)c(OC)c1	> 11.4	-18.2	15.8 µM (active)	8.15	-1.05	> 46	> 46	inactive	2 µM (active)	20.5% [at 2.29 µM]	3.98 µM (active)	inactive	inactive	inactive	inactive	
CC(=O)NCCNc1ncnc2ccc(-c3ccccc3C(F)(F)F)cc12	> 11.4	12.5	10 µM (active)	6.87		> 46	> 46	inactive			6.31 µM (active)	inactive		inactive	inactive	31.6 µM (active)
CS(=O)(=O)Nc1cccc(-c2cncnc2-n2ccnc2)c1	> 11.4	7.32	15.8 µM (active)	14.5	14.6	> 46	> 46	inactive	inactive		7.94 µM (active)	inactive	inactive	inactive	inactive	
COc1ccc(-n2c(=O)c(-c3cc(F)cc(F)c3)nc3cncnc32)cc1	> 11.4	-5	12.6 µM (active)	-16	6.92	> 9.22	> 46	inactive	inactive			inactive		inactive	inactive	inactive
CNc1nc(-c2ccc(C(=O)N(C)C)cc2)nc2ccccc12		7.59		23.4	-0.956	> 46	> 46	inactive	inactive					inactive	inactive	28.2 µM (active)
COc1ccccc1-c1nc(NCCN2CCOCC2)c2ccccc2n1	> 11.4	7.09	7.94 µM (active)	-28.2	29.7	> 46	> 46	inactive	inactive			inactive	inactive	inactive	inactive	
COc1ccc(-c2nc3cnc(N4CCOCC4)nc3n(Cc3cccs3)c2=O)cc1	> 11.4	12.3	2.51 µM (active)	-2.31		> 9.22	> 46	inactive	1.58 µM (active)				inactive	inactive	inactive	
